Screening results deposited in PubChem by National Center for Advancing Translational Sciences (NCATS).
This is one part of a sample in which hits are shown more often than they occur.
ERK EGF inh = EGF-driven ERK pathway inhibition; HEK293-V1b, EGF-stimulated phospho-ERK AlphaScreen; Potency, µM (doses to about 11.5 µM), most hits filed as inhibitors; actives 0.41% (n = 130,000); active = well fitted inhibition curve with a large enough effect; note: nearly all actives have a fitted effect of over 55% in size
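HEK293 cells stably expressing V1b receptor, serum-reduced (1% FBS) overnight, pretreated 30 min with compound, then stimulated 5 min with 25 nM EGF; phospho-ERK detected by AlphaScreen SureFire. AC50 from Hill fits, normalized to DMSO and EGF.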
Large screens that a line does not name were inactive.

CCCOc1ccc(/C=N/Nc2ccccc2[N+](=O)[O-])c(OCCC)c1	ERK EGF inh 11µM
COc1ccc(C(=O)/C=C/Nc2ccc([N+](=O)[O-])cc2)cc1	none
COc1ccc(Nc2oc(-c3ccccc3)nc2C#N)cc1	none
Cc1ccc(NC2=C(NC(=O)c3ccccc3)C(=O)c3ccccc3C2=O)cc1Cl	ERK EGF inh 16µM
COC(=O)c1ccc(C(NC(=O)OCc2ccccc2)/C(F)=C/[C@@H](C)C(=O)NC2CCCCC2)cc1 (stereo not given in full)	none
CC1(C)OC(=O)C(=NNc2ccccc2[N+](=O)[O-])C(=O)O1	none
CC1=CC(=O)C2=C(C)C[C@H](OC(=O)Cc3ccccc3)C3[C@H](OC(=O)[C@H]3C)C12 (stereo not given in full)	none
O=C(Nc1ccc(Cl)cc1)Nc1ccccc1Sc1ncc([N+](=O)[O-])s1	none
NCCCC(O)(P(=O)(O)O)P(=O)(O)O	none
CC1=NN(C(N)=S)C(=O)C1N=Nc1ccccc1 (stereo not given)	none
CC1=NN(c2ccc([N+](=O)[O-])cc2)C(=O)/C1=C\N(C)C	none
NC(=S)NCCCC(N)C(=O)O (stereo not given)	none
Nc1ncnc2c1ncn2[C@@H]1O[C@H](COP(=O)(O)OP(=O)(O)OP(=O)(O)OP(=O)(O)OC[C@@H]2O[C@H](n3cnc4c(N)ncnc43)[C@@H](O)[C@@H]2O)[C@H](O)[C@H]1O	none
O=C(Oc1ccccc1)C1O[C@@H]1c1ccccc1 (stereo not given in full)	none
COC(=O)[C@@H](NC(=O)O[C@@H]1C(=O)c2cc(Br)ccc2O[C@H]1c1ccc2c(c1)OCO2)C(C)C	none
COc1cccc([C@@H]2Oc3ccc(Br)cc3C[C@H]2OC(=O)NCCc2ccc(OC)c(OC)c2)c1	none
O=c1ccc2[n+]([O-])c3ccc(O)cc3oc-2c1	ERK EGF inh 16µM
O=C1CC2(CCCC2)CC(=O)N1CCCCNC[C@H]1COc2ccccc2O1	none
C[C@@]12C=CC(=O)C=C1CC[C@@H]1[C@@H]2[C@H](O)C[C@]2(C)[C@@H]1CC[C@]2(O)C(=O)CO	none
N.N.O=C(O)C1(C(=O)O)CCC1.[Pt]	none
COc1cc(C/C=C\c2ccccc2)c(OC)cc1O	none
C[C@@H]1CCC2[C@](C)(CO)[C@@H](O)CC[C@]2(C)[C@]12CCC(CO)(CCO)O2 (stereo not given in full)	none
O=CN/C=C/c1cc(F)cc(F)c1F	none
COc1cc2ncnc(NCc3cccs3)c2cc1OC	ERK EGF inh 2.51µM
COc1ccc(C(CCN2CCN(c3ccccc3)CC2)c2c(O)cc(OC)cc2OC)cc1 (stereo not given)	none
CC(C)(C)Nc1oc(-c2ccccc2)nc1-c1cccc2ccccc12	none
CCN(CC)S(=O)(=O)c1ccc(Cl)c(NC(=O)COC(=O)c2cccn2C)c1	none
O=C1C=C(O)c2c(O)cccc2C1=O	none
O=C(Oc1cccc(Nc2ncnc3ccccc23)c1)c1cccnc1	ERK EGF inh 14µM
COc1cccc(/C=N/Nc2ncnc3c2ncn3Cc2ccccc2)c1O	ERK EGF inh 13µM
N#C/C(=C\C1=C(N2CCOCC2)C(=C/c2cccc([N+](=O)[O-])c2)/CC1)C(=O)Nc1ccccc1F	ERK EGF inh 3.5µM
CCC1CCCCN1CC(C)(C)NS(=O)(=O)c1ccccc1 (stereo not given)	none
COc1ccc(C(CCN2CCCCC2)c2c(O)cc(OC)cc2OC)cc1 (stereo not given)	none
CN(C)c1ccc(/C=C/c2cccc[n+]2[O-])cc1	none
O=C1C=C(Nc2ccc(Cl)cc2)CC(c2ccco2)C1 (stereo not given)	none
CN=c1scc(-c2ccc(OC)cc2)n1/N=C(\C)c1cccnc1	ERK EGF inh 22.4µM
O=Nc1c(-c2c(O)[nH]c3cc(Br)ccc23)[nH]c2ccccc12	ERK EGF inh 28µM
O=C(c1cnccn1)N1CCC2(CC1)CN(Cc1cc(C(F)(F)F)cc(C(F)(F)F)c1)C2	none
CCc1ccccc1NC(=S)N1CCC(NC(=O)c2ccc(OC)cc2)CC1	none
COc1ccc(CCNc2ncnc3c2[nH]c2cc(OC)c(OC)cc23)cc1OC	none
CC1=NN(CCC#N)C(=O)/C1=C/c1ccc(N(C)C)cc1	none
COc1ccccc1N1CCN(C[C@@H](C(=O)NC(C)(C)C)c2ccccc2)CC1	none
Cc1ccc2c(c1)c1c3n2CCCNC3CCC1 (stereo not given)	none
CCCCNc1nc(C)nc2c1nc(-c1ccccc1)n2CCN1CCCCC1	none
O=C(NCCOc1ccccc1)O[C@@H]1C(=O)c2cc(Br)ccc2O[C@H]1c1ccc2c(c1)OCO2	none
COc1cccc(-c2cc(NCc3cccs3)ncn2)c1	none
COCC1=C2c3ccccc3[C@H](C[N+](=O)[O-])C(C(=O)OC)(C(=O)OC)CC2C2C(=O)N(c3ccccc3)C(=O)C2C1 (stereo not given in full)	none
C=C(C(=O)C(C)(C)O)C(O)c1ccc([N+](=O)[O-])cc1 (stereo not given)	none
CC1=NN(c2ccc(C(=O)OC(C)C)cc2)C(=O)/C1=C\C=C\c1ccco1	none
CCCC1/C(=N/O)CC(c2ccccc2)NC1c1ccccc1 (stereo not given)	ERK EGF inh 35µM
COc1ccccc1Nc1nc(-c2ccc3c(c2)NC(=O)CO3)cs1	none
C/C(=N\NC(=O)c1cc(-c2cccs2)nc2ccccc12)c1ccccn1	none
CCC(C(=O)O)C1CCC(C)C(C(C)C(O)C(C)C(=O)C(CC)C2OC3(C=CC(O)[C@@]4(CC[C@](C)(C5CC[C@@](O)(CC)C(C)O5)O4)O3)C(C)CC2C)O1 (stereo not given in full)	none
CC1=NN(c2ccccc2)C(=O)/C1=C/C=C/c1ccc(N(C)C)cc1	ERK EGF inh 7.1µM
Cc1noc(C)c1-c1ccc2ncnc(N(C)Cc3ccco3)c2c1	none
Cc1cc(C)c(C)c(N=Nc2nc3ccccc3n2C)c1C	ERK EGF inh 14.1µM
CCOC(=O)CNC(=O)O[C@@H]1C(=O)c2cc(Br)ccc2O[C@H]1c1ccc2c(c1)OCO2	none
COc1ccc(-c2cc(C(F)F)n3ncc(C(=O)Nc4cc(C)on4)c3n2)cc1	ERK EGF inh 28µM
CC12C=C(/C=C/CCc3ccco3)C(C)(C1)[C@H](CCc1ccco1)CC2=O (stereo not given in full)	none
COc1ccc(C(C)C(=O)c2ccc(O)cc2O)cc1 (stereo not given)	none
O=[N+]([O-])c1ccccc1/C=C/C=N/n1c(-c2ccccc2)n[nH]c1=S	none
Cc1cc(-c2ccccc2)nc2cc(C(=O)NCCCn3ccnc3)nn12	none
C[C@@H](C(=O)N[C@@H](CO)Cc1ccccc1)[C@H]1C[C@]1(C)[C@H](NC(=O)OCc1ccccc1)c1ccccc1	none
c1ccc(-c2nc(-c3cccc4ccccc34)c(Nc3ccc4ccccc4c3)o2)cc1	none
C/C(=N\NC(=O)c1ccccc1)c1nc2ccccc2n1C	none
O=C(Nc1ccc(N2CCN(c3ncccc3C(F)(F)F)CC2)nc1)c1cccs1	ERK EGF inh 14µM
Cc1nc(NCc2ccccc2)c2nc(-c3ccccc3)n(C(C)CN(C)C)c2n1 (stereo not given)	none
CCCCCCCC/C=C\CCCCCCCC(=O)OC[C@@H](O)COP(=O)(O)O	none
COc1ccc(CCNc2c3ccccc3nc3ccccc23)cc1OC	none
CC1(C)OCC(CSC2=C(SCC3COC(C)(C)O3)C(=O)c3ncccc3C2=O)O1 (stereo not given)	none
COc1cc(/C=N/Nc2ccccc2[N+](=O)[O-])cc(OC)c1O	none
CC(=O)O[C@H]1CC2(C)[C@@H](C[C@@H](O)[C@H]3[C@@]4(C)CC[C@@H](O)[C@@H](C)[C@@H]4CC[C@@]32C)C1=C(CCC=C(C)C)C(=O)O (stereo not given in full)	none
CNC(=O)[C@H]1O[C@H](n2cnc3c(NCc4cccc(I)c4)nc(Cl)nc32)[C@@H](O)[C@@H]1O	none
CS(=O)(=O)Oc1ccc2c(c1)O/C(=C\C=C\c1ccccc1)C2=O	ERK EGF inh 7.9µM
COc1ccc(C(=O)[C@]2(C)C=C(c3ccc(OC)cc3)[C@H](C)C2)cc1	none
O=C(NC(=S)NCCO)c1sc2ccccc2c1Cl	none
CC[C@H](C)N(C)C(=O)c1cc2ccccc2c(-c2ccccc2Cl)n1	none
CCN1/C(=C/C(C)=C/c2sc3ccccc3[n+]2CC)Sc2ccccc21	ERK EGF inh 18µM
Cc1cc(/C=C2/C(=O)N(C)C(=S)N2C)ccc1N1CCCC1	ERK EGF inh 25µM
Cc1nn(CC(=O)NCCc2ccccc2)c(C)c1[N+](=O)[O-]	none
COc1ccc2c(c1)C(=O)[C@H](OC(=O)N[C@H](C)C1CCCCC1)[C@@H](c1ccc(OC)c(Br)c1)O2	none
